Shown are actives, neighbours in structure and some others; about 3.7% of the full set was active somewhere.
ERa coact inh – ERα–SRC-1 coactivator interaction inhibitors, primary screen, biochemical, TR-FRET, ERα LBD, estradiol-bound. TR-FRET ER-alpha LBD / SRC-1 peptide. actives 1.7% (n = 86,000). Estrogen receptor (Homo sapiens), P03372. inhibition, % at 25.6 µM; in the data active = inhibition above about 50%;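 also: 0% = receptor plus peptide control and 100% = peptide only without receptor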
ERa coact pot – enhancers of ERα–SRC-1 coactivator binding, primary screen, biochemical, TR-FRET, ERα LBD, low estradiol; coactivator binding (% of control), % at 25.6 µM; actives 1.3% (n = 86,000); TR-FRET ERalpha-LBD/SRC-Cy5 coactivator binding, 2 h; 100 = basal binding, no effect; AID 639, 2007; in the data active = activity above about 200%;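 also: binding measured in presence of low estradiol as agonist stimulus; 0% = peptide alone without receptor and 100% = receptor with peptide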
Smad3 inh – Smad3/FoxH1 peptide binding inhibitors, primary screen, biochemical, TR-FRET. AID 630, 2007. TR-FRET Smad3/Dy647-FoxH1 peptide binding, europium anti-His. actives 0.29% (n = 88,000). Mothers against decapentaplegic homolog 3 (Homo sapiens), P84022. inhibition, % at 25 µM;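 active = compounds that reduce the energy-transfer binding signal between the protein and its labelled peptide by more than half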;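 also: 0% = Smad3 plus labelled peptide maximal FRET and 100% = peptide-only background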
ERb SRC1 inh – inhibitors of ERβ-SRC1 coactivator interaction, primary screen, biochemical, TR-FRET, ERβ LBD, SRC-1 peptide; Estrogen receptor beta (Homo sapiens), Q92731; TR-FRET ER-beta LBD / SRC1-Cy5 peptide binding; receptor agonist-loaded with 1 µM estradiol; inhibition, % at 25.6 µM; actives 1.3% (n = 86,000);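 active = compounds whose percent inhibition of the receptor-coactivator binding signal exceeds about 50% in the single-dose screen, limit read from the data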;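 also: 0% = receptor plus peptide wells without compound and 100% = peptide-only wells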
Target sequence (Q92731 whole entry, looked up, the tested form may be a part): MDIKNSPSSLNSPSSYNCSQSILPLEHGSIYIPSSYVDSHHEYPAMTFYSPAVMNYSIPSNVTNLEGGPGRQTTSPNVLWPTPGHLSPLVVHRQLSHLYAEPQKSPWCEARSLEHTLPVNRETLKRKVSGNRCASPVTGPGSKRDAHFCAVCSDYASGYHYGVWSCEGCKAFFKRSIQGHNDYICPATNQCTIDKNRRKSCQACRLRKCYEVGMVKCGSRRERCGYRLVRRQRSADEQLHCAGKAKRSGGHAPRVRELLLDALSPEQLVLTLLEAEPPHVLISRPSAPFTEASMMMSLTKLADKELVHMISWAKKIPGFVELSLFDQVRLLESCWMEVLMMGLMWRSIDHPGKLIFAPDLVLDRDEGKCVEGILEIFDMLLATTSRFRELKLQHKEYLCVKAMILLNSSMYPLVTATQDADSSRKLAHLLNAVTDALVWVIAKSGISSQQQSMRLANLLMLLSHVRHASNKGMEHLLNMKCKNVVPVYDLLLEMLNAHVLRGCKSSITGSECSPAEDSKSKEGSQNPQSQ
The depositor's hits bear a star; [ ] = dose if it differs, or a comment.

Screening CCCCC(=O)Nc1cccc(-c2nnc(-c3ccccc3)o2)c1 returned ERa coact inh 25.4, ERa coact pot 107.7, Smad3 inh 1.7 and ERb SRC1 inh 2.2.
For Cc1cc(OCC(=O)Nc2cc(-c3nn4c(C)nnc4s3)ccc2C)ccc1Cl the results were ERa coact inh -45.4, ERa coact pot 621.5*[fluorescence artefact?], Smad3 inh -370.3 and ERb SRC1 inh 13.6.
`O=C(Nc1cnn(C23CC4CC(CC(C4)C2)C3)c1)c1cnn2c(C(F)(F)F)cc(-c3ccco3)nc12` gave ERa coact inh 80.8*, ERa coact pot 172.6, Smad3 inh 2.6 and ERb SRC1 inh 60.4*.
`CC1CCN(C(=O)CCc2ccc(S(=O)(=O)NC(C)C)cc2)CC1` gave ERa coact inh 5.4, ERa coact pot 106.3, Smad3 inh 5.4 and ERb SRC1 inh 0.7.
Screening CCCCCC(=O)Nc1ccc2oc(-c3cccnc3)nc2c1 returned ERa coact inh -6.7, ERa coact pot 112.0, Smad3 inh 10.7 and ERb SRC1 inh -25.0.
`CC(NS(=O)(=O)c1ccc(CCC(=O)NCc2cccnc2)cc1)c1ccccc1` (stereo unspecified) gave ERa coact inh -6.3, ERa coact pot 110.9, Smad3 inh 4.6 and ERb SRC1 inh 0.8.
Screening CC(C)N(CC(=O)O)CC(=O)O returned Smad3 inh 1.0.
Screening COC(=O)c1scc(C)c1N/N=C(\C)c1cc(F)c(Cl)cc1F returned ERa coact inh 10.9, ERa coact pot 103.5, Smad3 inh 1.7 and ERb SRC1 inh -7.4.
`COc1ccc(CC(=O)Nc2ccc(-c3nc4cc(C)ccc4o3)c(O)c2)cc1OC` gave ERa coact inh 89.8*[fluorescence artefact?], ERa coact pot 122.0, Smad3 inh -69.5 and ERb SRC1 inh 53.4*[fluorescence artefact?].
For CC(Sc1cccc2cccc(C(=O)O)c12)C(=O)O (stereo unspecified) the results were ERa coact inh -1.4, ERa coact pot 99.1, Smad3 inh -0.3 and ERb SRC1 inh -0.7.
Screening COc1cc(NC(=O)c2cccs2)c(C(=O)OCC(=O)NC(=O)NC(C)(C)C)cc1OC returned ERa coact inh 15.7, ERa coact pot 100.7, Smad3 inh -12.1 and ERb SRC1 inh 75.3*.
For O=C(O)C[C@H](NC(=O)CP(=O)(O)O)C(=O)O.[NH-][C@@H]1CCCC[C@H]1[NH-].[Pt] the results were Smad3 inh 40.7.
For COC(=O)c1cn(NC(=O)c2cc(OC)c(OC)c(OC)c2)c(=O)c2ccccc12 the results were ERa coact inh 57.9*[fluorescence artefact?], ERa coact pot 91.6, Smad3 inh 3.6 and ERb SRC1 inh 17.0.
CC(N=Cc1cccc(O)c1O)c1ccccc1 (stereo unspecified) was read as ERa coact inh 17.1, ERa coact pot 83.5, Smad3 inh 5.1 and ERb SRC1 inh 57.7*[fluorescence artefact?].
For FC(F)(F)c1cnc(Nc2ccc(N3CCOCC3)cc2)c(Cl)c1 the results were ERa coact inh 63.1*[fluorescence artefact?], ERa coact pot 60.6, Smad3 inh -10.6 and ERb SRC1 inh 86.2*[fluorescence artefact?].
Screening CCC(C)(C)n1nnnc1C(c1cc2cc(C)cc(C)c2[nH]c1=O)N1CCN(Cc2ccc3c(c2)OCO3)CC1 (stereo unspecified) returned ERa coact inh 30.0, ERa coact pot 226.7*[fluorescence artefact?], Smad3 inh 41.0 and ERb SRC1 inh 36.1.
`COc1ccc(NC(=O)COC(=O)c2ccc(N3CCCC3=O)cc2)cc1OC` gave ERa coact inh -3.0, ERa coact pot 123.8, Smad3 inh -10.3 and ERb SRC1 inh -7.6.
For Cc1ccc(C)n1-c1cccc(C(=O)O)c1 the results were ERa coact inh -0.4, ERa coact pot 327.6*, Smad3 inh 0.9 and ERb SRC1 inh 25.5.
O=C(O)CN1C(=O)O[C@@H](c2ccccc2)C1=O was read as Smad3 inh -3.4.
Screening CCC/C(=N/Nc1ccc(Cl)cc1)c1cnnc(-c2ccccc2)n1 returned ERa coact inh 94.0*, ERa coact pot 11.9, Smad3 inh 10.8 and ERb SRC1 inh 67.1*[fluorescence artefact?].
For Cc1ccc(-c2cc(C(F)F)n3ncc(C(=O)N4CCN(c5cccc(C)c5C)CC4)c3n2)cc1 the results were ERa coact inh 16.2, ERa coact pot 85.9, Smad3 inh 5.2 and ERb SRC1 inh -3.3.
COc1ccc(NC(C)=O)cc1NC(=O)CN1CCN(S(=O)(=O)c2ccc(C(C)C)cc2)CC1 was read as ERa coact inh -3.8, ERa coact pot 248.9*[fluorescence artefact?], Smad3 inh -11.8 and ERb SRC1 inh 45.8.

Screening results as filed in PubChem BioAssay.
